FBW7 act: FBW7 E3 ligase activators, primary screen, biochemical, AlphaScreen, human; 0.13% of 650,000 active; F-box/WD repeat-containing protein 7 (Homo sapiens), Q969H0; normalized activity (activation), % at 26.1 µM; AlphaScreen FBW7–phospho-cyclin E peptide binding, activator screen; in the data active = normalized activity above about 1.9%;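 note: purified mutant Fbw7 with reduced substrate affinity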
Target sequence (Q969H0 whole entry, looked up): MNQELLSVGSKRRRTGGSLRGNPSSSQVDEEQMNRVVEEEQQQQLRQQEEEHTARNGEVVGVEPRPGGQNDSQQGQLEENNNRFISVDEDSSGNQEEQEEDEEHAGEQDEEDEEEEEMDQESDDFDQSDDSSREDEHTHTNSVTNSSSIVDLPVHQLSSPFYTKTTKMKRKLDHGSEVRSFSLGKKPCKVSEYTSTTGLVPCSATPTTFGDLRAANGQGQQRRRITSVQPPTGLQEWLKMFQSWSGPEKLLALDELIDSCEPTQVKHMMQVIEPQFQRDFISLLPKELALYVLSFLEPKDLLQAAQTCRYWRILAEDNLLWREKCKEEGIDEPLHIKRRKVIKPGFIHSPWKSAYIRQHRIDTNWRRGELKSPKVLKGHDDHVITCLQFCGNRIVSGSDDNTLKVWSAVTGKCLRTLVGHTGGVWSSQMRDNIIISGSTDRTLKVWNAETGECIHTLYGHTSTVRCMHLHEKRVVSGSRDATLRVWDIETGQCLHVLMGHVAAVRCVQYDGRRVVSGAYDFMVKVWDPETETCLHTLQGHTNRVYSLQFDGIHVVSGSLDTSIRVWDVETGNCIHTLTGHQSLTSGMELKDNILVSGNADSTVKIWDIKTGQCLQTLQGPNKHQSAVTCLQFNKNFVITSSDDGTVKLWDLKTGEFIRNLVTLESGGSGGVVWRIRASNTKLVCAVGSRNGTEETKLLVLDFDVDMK
TEAD-YAP inh: TEAD-YAP interaction inhibition, primary screen, TEAD-YAP interaction inhibitor project, luminescence, HEK-TIYL cells; TEAD-Gal4/YAP UAS-luciferase luminescence; inhibition, % at 9.12 µM; 1.4% of 640,000 active; AID 1259422, 2018; in the data active = inhibition above about 32%
GPR151 ag: activators of human GPR151, primary screen, cell-based, PathHunter beta-arrestin, luminescence; G-protein coupled receptor 151 (Homo sapiens), Q8TDV0; activation, % at 11.2 µM; 1% of 650,000 active; AID 1508602, 2020; PathHunter beta-arrestin GPR151 cells; in the data active = activation above about 4.9%
MITF primary: MITF inhibitors, primary screen, biochemical, AlphaScreen, human | AlphaScreen MITF homodimerization, bead proximity signal | inhibition, % at 2.6 µM | 0.91% of 650,000 active; in the data active = inhibition above about 50%
GPR151 conf act: GPR151 activators, triplicate retest, confirmation, cell-based, PathHunter beta-arrestin, luminescence | GPR151 PathHunter beta-arrestin cells, 90 min; % of EA-reagent control over plate median | activation, % at 11.2 µM | shares compounds with GPR151 ag | 6,700 tested, under 10 active | AID 1508609, 2020;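 active = mean percent activation across replicates above the confirmation screen cutoff of 4.91%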
GPR119 counter: GPR119 activators in beta-arrestin cells, counter-screen for GPR151 activator project, cell-based, PathHunter beta-arrestin, luminescence, triplicate; shares compounds with GPR151 ag; 90 min; 0 = compound-well median, 100 = enzyme-acceptor control; activation, % at 11.2 µM; 0.3% of 6,700 active;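 active = mean percent activation in the counterscreen above 29.09%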;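 note: counterscreen on off-target GPR119 to flag nonselective hits from the GPR151 activator screen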
A number is an active result. A selection: hits, their analogues and other compounds. The true share with any hit is near 3.5%.

`CCOc1ccc(NC(=O)CSc2nnc3n2CCCCC3)cc1` gave FBW7 act inactive, TEAD-YAP inh inactive, GPR151 ag inactive and MITF primary inactive.
For COc1cc(C2C(C(=O)OC3CCCC3)=C(C)NC3=C2C(=O)CC(c2ccc(Cl)cc2)C3)ccc1OC(C)=O (centres undefined) the results were FBW7 act inactive, TEAD-YAP inh inactive, GPR151 ag 5.5, MITF primary inactive, GPR151 conf act inactive and GPR119 counter inactive.
`O=C(Nc1ccc(Br)cn1)c1ccc(C2CCCCC2)cc1` gave FBW7 act inactive, TEAD-YAP inh inactive, GPR151 ag inactive and MITF primary inactive.
For CS(=O)(=O)N1CCN(c2ccc(C(=O)N3CCOCC3)cc2[N+](=O)[O-])CC1 the results were FBW7 act inactive, TEAD-YAP inh inactive, GPR151 ag 7.6, MITF primary inactive, GPR151 conf act inactive and GPR119 counter inactive.
CN(C)C(=O)CCc1nc(-c2ccc(Cl)cc2)no1 was read as FBW7 act inactive, TEAD-YAP inh inactive, GPR151 ag 7.2, MITF primary inactive, GPR151 conf act inactive and GPR119 counter inactive.
For NC(=O)c1cc(NC(=O)c2ccco2)ccc1N1CCCCC1 the results were FBW7 act inactive, TEAD-YAP inh inactive, GPR151 ag 6.5, MITF primary inactive, GPR151 conf act inactive and GPR119 counter inactive.
`CCCCOC(=O)C1C2C=CC3(CN(C4CCCCC4)C(=O)C13)O2` (centres undefined) gave FBW7 act inactive, TEAD-YAP inh inactive, GPR151 ag 5.8, MITF primary inactive, GPR151 conf act inactive and GPR119 counter inactive.
`O=C(Nc1ccccc1Cl)c1csc(-n2cccc2)n1` gave FBW7 act inactive, TEAD-YAP inh inactive, GPR151 ag 5.7, MITF primary inactive, GPR151 conf act inactive and GPR119 counter inactive.
`O=C(Cc1ccc(Cl)cc1)Nc1ncc([N+](=O)[O-])s1` gave FBW7 act inactive, TEAD-YAP inh inactive, GPR151 ag inactive and MITF primary inactive.
For O=C(Nc1ccccc1)c1cccc(S(=O)(=O)N2CCCc3ccccc32)c1 the results were FBW7 act inactive, TEAD-YAP inh inactive, GPR151 ag inactive and MITF primary inactive.
Cc1cc(C)n(C(=O)COc2ccccc2[N+](=O)[O-])n1 was read as FBW7 act inactive, TEAD-YAP inh inactive, GPR151 ag 5.4, MITF primary inactive, GPR151 conf act inactive and GPR119 counter inactive.
`COc1ccc([N+](=O)[O-])cc1NC(=O)c1cnc(N2CCN(c3ccccn3)CC2)c2ccccc12` gave FBW7 act inactive, TEAD-YAP inh inactive, GPR151 ag inactive and MITF primary inactive.
Screening Nc1nc(SCc2nc(-c3ccccc3)no2)[nH]c(=O)c1-c1ccccc1 returned FBW7 act inactive, TEAD-YAP inh inactive, GPR151 ag 6.0, MITF primary inactive, GPR151 conf act inactive and GPR119 counter inactive.
`CCC(C)NCCOc1ccccc1[N+](=O)[O-]` (centres undefined) gave FBW7 act inactive, TEAD-YAP inh inactive, GPR151 ag inactive and MITF primary inactive.
CN(C)CCN(Cc1ccccc1)Cc1ccc(O)cc1 was read as FBW7 act inactive, TEAD-YAP inh inactive, GPR151 ag inactive and MITF primary inactive.
Screening Cn1ccc(C(=O)N/N=C(\C=C\c2ccccc2)c2ccccc2)n1 returned FBW7 act inactive, TEAD-YAP inh inactive, GPR151 ag inactive and MITF primary inactive.
Cc1ccc(S(=O)(=O)N2CCCC2CNC(=O)Nc2ccc(Cl)cc2)cc1 (centres undefined) was read as FBW7 act inactive, TEAD-YAP inh inactive, GPR151 ag 6.0, MITF primary inactive, GPR151 conf act inactive and GPR119 counter inactive.
COc1ccc(Cl)cc1C(=O)Nc1ccc(N2CCCCS2(=O)=O)cc1 was read as FBW7 act inactive, TEAD-YAP inh inactive, GPR151 ag 9.0, MITF primary inactive, GPR151 conf act inactive and GPR119 counter inactive.
Screening Cc1ccc(CN2CCN(Cc3cccc4nccnc34)CC2CCO)cc1 (centres undefined) returned FBW7 act inactive, TEAD-YAP inh inactive, GPR151 ag 6.7, MITF primary inactive, GPR151 conf act inactive and GPR119 counter inactive.
`O=C(c1ccc(-n2cnnn2)cc1)N1CCOc2ccc(CN3CCCC(CO)C3)cc2C1` (centres undefined) gave FBW7 act inactive, TEAD-YAP inh inactive, GPR151 ag inactive and MITF primary inactive.
Screening CC(=O)Nc1cccc(-c2cnc3ccc(NC4CCOCC4)nn23)c1 returned FBW7 act inactive, TEAD-YAP inh inactive, GPR151 ag 4.9, MITF primary inactive, GPR151 conf act inactive and GPR119 counter inactive.
Screening COc1ccc(C)cc1S(=O)(=O)NC1CCCCCC1 returned FBW7 act inactive, TEAD-YAP inh inactive, GPR151 ag inactive and MITF primary inactive.
Screening CCOC(=O)C1(Cc2ccccc2Cl)CCN(C(=O)C2=C(C)OCCO2)CC1 returned FBW7 act inactive, TEAD-YAP inh inactive, GPR151 ag inactive and MITF primary inactive.
`CN1CCC(N(C)CC(O)COCc2ccccc2F)CC1` (centres undefined) gave FBW7 act inactive, TEAD-YAP inh inactive, GPR151 ag inactive and MITF primary inactive.
`CC1(C(=O)NNC(=O)Nc2cccc([N+](=O)[O-])c2)CC1(Cl)Cl` (centres undefined) gave FBW7 act inactive, TEAD-YAP inh inactive, GPR151 ag 6.4, MITF primary inactive, GPR151 conf act inactive and GPR119 counter inactive.
`CCC(=O)Nc1ccc(NC(=O)CSc2nc3c(c(=O)n(C)c(=O)n3C)n2C)cc1` gave FBW7 act inactive, TEAD-YAP inh inactive, GPR151 ag 15, MITF primary inactive, GPR151 conf act inactive and GPR119 counter inactive.
For Cc1c(C(=O)CSc2ccc(F)cc2F)sc2ncnn12 the results were FBW7 act inactive, TEAD-YAP inh inactive, GPR151 ag 5.9, MITF primary inactive, GPR151 conf act inactive and GPR119 counter inactive.
CC(NC(=O)Nc1ccc(F)cc1F)c1ccc2c(c1)OCO2 (centres undefined) was read as FBW7 act inactive, TEAD-YAP inh inactive, GPR151 ag 7.2, MITF primary inactive, GPR151 conf act inactive and GPR119 counter inactive.
For CCOc1cc(C2C(C#N)=C(N)Oc3n[nH]c(-c4ccc(Cl)c(Cl)c4)c32)cc([N+](=O)[O-])c1O (centres undefined) the results were FBW7 act inactive, TEAD-YAP inh inactive, GPR151 ag inactive and MITF primary inactive.
COC(=O)c1cc(-c2ccc3c(c2)OCO3)no1 was read as FBW7 act inactive, TEAD-YAP inh inactive, GPR151 ag inactive and MITF primary inactive.

Bioassay records: PubChem BioAssay, The Scripps Research Institute Molecular Screening Center
